# Laboratory results published in PubChem BioAssay (EPA / NIEHS).
# Where “and” joins values, the source holds several entries; their conditions need not be identical. Equal values may be shown once. Records with an inconclusive call do not appear. Some structures have more than one record in an assay (separate samples or runs), and their calls can disagree. Calls of active or inactive are those of the source. How the source made its calls: active means hit-call score of the fitted dose curve at least 0.9, where 1 is the maximum; inconclusive means response in the unintended direction; inactive means score below 0.9.
# Test: TOX21_p53_BLA_p4_viability: Viability Assessment in the Tox21 HCT-116 p53 Agonism Beta-lactamase Assay, Phase 4 (AID 2283597);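 further: hits lower the luminescence signal meaning cytotoxicity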
# From the text: TOX21_p53_BLA_p4 is a cell-based, single-readout assay that uses HCT116, a human intestinal cell line, […] in a 1536-well plate.TOX21_p53_BLA_p4_viability is an assay readout measuring cellular ATP content and detected with CellTiter-Glo Luciferase-coupled ATP quantitation.TOX21_p53_BLA_p4_viability used a type of viability reporter where loss-of-signal activity can be used to understand changes in the cell viability. Furthermore, this assay endpoint can be referred to as a secondary readout, because this assay has produced multiple assay endpoints where this one serves a viability function. To generalize the intended target to other relatable targets, this assay endpoint is annotated to the cell cycle intended target family, where the subfamily is cytotoxicity.
# Thawing Method: Place 14 mL of pre-warmed thaw medium into a 15 mL of conical tub. Remove the vial of cells to be thawed from liquid nitrogen and thaw rapidly by placing at 37C in a water bath with gentle agitation for 1-2 minutes. Decontaminate the vial by wiping with 70% ethanol before opening in a biological safety cabinet. Transfer the vial contents drop-wise into 14 mL of thaw medium in a sterile 15-mL conical tub. Centrifuge cells at 900 rpm for 4 minutes and resuspend in thaw medium. Transfer contents to the T75 tissue culture flask containing Thaw Medium and place flask in a humidified 37C/5% CO2 incubator. Switch to growth medium at first passage.Propagation Method: Aspirate medium, rinse once in DPBS, add 0.25% Trypsin/EDTA and swirl to coat the cell evenly. Add an equal volume of Growth Medium to inactivate Trypsin after 2-3 minutes incubation at 37C. Centrifuge cells at 900 rpm for 4 minutes and resuspend in growth medium. Cell should be passage or fed at least twice a week.Assay Protocol: Harvest cells from culture in growth medium and resuspend in assay medium. 2.2 Dispense 4000 cells/5 uL/well into 1536-well black/clear bottom plates using a Multidrop dispenser. After the cells were incubated at 37C for 5 hours, 23 nL of compounds dissolved in DMSO were transferred to the assay plate by a PinTool resulting in a 217-fold dilution. Incubate the plates for 16 hours at 37C, 5% CO2. Add 1 uL of 6X LiveBLAzer FRET B/G (CCF4-AM) Substrate Mixture to each well using a BioRAPTR dispenser and incubate the plates at room temperature for 2 hours. Measure fluorescence intensity at 460 and 530 nm emission and 405 nm excitation by an Envision detector. Data is expressed as the ratio of 460nm/530nm emissions. Add 4 uL of Cell-titer Glo to each well using BioRAPTR and incubate the plates at room temperature for […]. For cell viability readout that measures cytotoxicity, 4 ul/well of CellTiter-Glo reagent was added into the assay plates using a Flying Reagent Dispenser. After 30 min incubation at room temperature, the luminescence intensity in the plates was measured using a ViewLux plate reader.
Structure (SMILES),outcome,AC50
CC1=NNC(=O)N(/N=C/c2cccnc2)C1,inactive,
CC(Oc1cccc(Cl)c1)C(=O)O (stereo not given),inactive,
CCCOCC(=Nc1ccc(Cl)cc1C(F)(F)F)n1ccnc1,,24.9 µM (active)
CC(C)[C@H](C(=O)O[C@H](C#N)c1cccc(Oc2ccccc2)c1)c1ccc(Cl)cc1,inactive,
CCCCN(CC)c1c([N+](=O)[O-])cc(C(F)(F)F)cc1[N+](=O)[O-],inactive,
S=C1NCCN1,inactive,
Cc1cc(C2CC2)nc(Nc2ccccc2)n1,,64.9 µM (active)
CCCSP(=O)(OCC)Oc1ccc(Br)cc1Cl (stereo not given),inactive,
CCCCSP(=O)(SCCCC)SCCCC,inactive,
COP(=O)(OC)SCn1c(=O)oc2cc(Cl)cnc21,inactive,
C[Si](Cn1cncn1)(c1ccc(F)cc1)c1ccc(F)cc1,inactive,53 µM (active)
CC[C@H](C)[C@H]1O[C@]2(C=C[C@@H]1C)C[C@@H]1C[C@@H](C/C=C(\C)[C@@H](O[C@H]3C[C@H](OC)[C@@H](O[C@H]4C[C@H](OC)[C@@H](NC)[C@H](C)O4)[C@H](C)O3)[C@@H](C)/C=C/C=C3\CO[C@@H]4[C@H](O)C(C)=C[C@@H](C(=O)O1)[C@]34O)O2,,8.89 µM (active)
CC1(C(=O)Nc2ccc(O)c(Cl)c2Cl)CCCCC1,inactive,
O=c1ccc(=O)[nH][nH]1,inactive,
CCC(CC)Nc1c([N+](=O)[O-])cc(C)c(C)c1[N+](=O)[O-],inactive,
CC(C)N(C(=O)SCC(Cl)=C(Cl)Cl)C(C)C,inactive,
CCCCOC(=O)[C@@H](C)Oc1ccc(Oc2ccc(C#N)cc2F)cc1,inactive,
CNC(=O)ON=C(SC)C(=O)N(C)C,inactive,
CCNc1nc(Cl)nc(NC(C)(C)C#N)n1,inactive,

Structure (SMILES),outcome,AC50
CC(=NC#N)N(C)Cc1ccc(Cl)nc1,inactive,
Nc1nc(N)nc(NC2CC2)n1,inactive,
CCc1cccc(C)c1N(C(=O)CCl)C(C)COC (stereo not given),inactive,
CCOC(=O)COc1cc(-c2nn(C)c(OC(F)F)c2Cl)c(F)cc1Cl,inactive,
CC(COc1ccc(Oc2ccccc2)cc1)Oc1ccccn1 (stereo not given),inactive,
COP(=O)(NC(C)=O)SC (stereo not given),inactive,
CCOP(=S)(OCC)SCCSCC,inactive,
C#CCC1=C(C)C(OC(=O)C2C(C=C(C)C)C2(C)C)CC1=O (stereo not given),inactive,
CCOC(=O)CC(SP(=O)(OC)OC)C(=O)OCC (stereo not given),inactive,
COP(=O)(OC)C(O)C(Cl)(Cl)Cl (stereo not given),inactive,
COc1ccc(C(=CC(=O)N2CCOCC2)c2ccc(Cl)cc2)cc1OC,inactive,
CCC(=O)Nc1ccc(Cl)c(Cl)c1,inactive,
Cc1nn(-c2cc(NS(C)(=O)=O)c(Cl)cc2Cl)c(=O)n1C(F)F,inactive,
CSC1=N[C@@](C)(c2ccccc2)C(=O)N1Nc1ccccc1,inactive,
CC(C1CC1)C(O)(Cn1cncn1)c1ccc(Cl)cc1 (stereo not given),inactive,
CC(C)=CC1C(C(=O)OCN2C(=O)C3=C(CCCC3)C2=O)C1(C)C (stereo not given),inactive,46.1 µM (active)
N#CSCSC#N,,51.1 µM (active) and 61.9 µM (active)
CCCCOC(=O)c1ccccc1C(=O)O,inactive,
FC(F)C(F)(F)OCC(Cn1cncn1)c1ccc(Cl)cc1Cl (stereo not given),,60.5 µM (active)
